{
  "source": "PubChem BioAssay AID2284369",
  "about": "(EPA ToxCast)",
  "note": "Inconclusive results are not listed. The source made the active and inactive calls. How the source made its calls: active means hit-call score of the fitted dose curve at least 0.9, where 1 is the maximum; inconclusive means response in the unintended direction; inactive means score below 0.9.",
  "data": [
    {"system": "frog Estrogen Receptor (ER1), gene 398734", "assay": "ATG_frER1_EcoTox2: Attagene TRANS-FACTORIAL EcoTox-2 HepG2 Assay for frog Estrogen Receptor (ER1)", "procedure": "ATG_EcoTox2 is a cell-based, multiplexed assay created by modifying the existing Attagene TRANS-FACTORIAL system to include a panel of nuclear receptors from some or all the following species: human (Homo sapiens), african clawed frog (Xenopus laevis), rainbow trout (Oncorhynchus mykiss), japanese medaka (Oryzias latipes), and zebrafish (Danio rerio). The ECOTOX2-FACTORIAL format uses HepG2, a human liver cell line, with measurements taken at 24 hours after chemical dosing in a 24-well plate. ATG_frER1_EcoTox2 is one of 29 assay components calculated in the ATG_EcoTox2 assay. It is designed to make measurements of mRNA induction, a form of inducible reporter, as detected with fluorescence intensity signals by Reverse transcription polymerase chain reaction (RT-PCR) and Capillary electrophoresis technology.The assay endpoint ATG_frER1_EcoTox2 was analyzed in the positive analysis fitting direction relative to DMSO as the negative control and baseline of activity. Using a type of inducible reporter, measures of mRNA for gain-of-signal activity can be used to understand the reporter gene at the transcription factor-level as they relate to the gene ER. Furthermore, this assay endpoint can be referred to as a primary readout, because this assay has produced multiple assay endpoints where this one serves a reporter gene function. To generalize the intended target to other relatable targets, this assay endpoint is annotated to the nuclear receptor intended target family, where the subfamily is steroidal.\nHuman liver HepG2 cells are transiently transfected with multiple reporter transcription units (MRTUs) in 6-well plates using FuGene 6 reagent (Roche; 3 ml FuGene/1 mg DNA). The MRTU constructs are regulated by a cis-regulating element (promoter). Each RTU expresses a GAL4-UAS that regulates the transcription of a nearby target reporter gene sequence. A major difference between the CIS and TRANS system is that in CIS activities of endogenous TFs are measured, whereas the TRANS assay evaluates changes in activities of exogenous, chimeric NR-Gal4 proteins. […] At the end of 24 hour incubation, total RNA was isolated using TriZol reagent (Invitrogen). The isolated RNA is then reverse-transcribed using oligo(dT) primer and Mo-MLV reverse transcriptase (Invitrogen) with DNAse I (Ambion) treatment for 30 min. The one-tenth of the produced cDNA was amplified by PCR using Taq DNA polymerase (Invitrogen) and two reporter sequence-specific primers. […] The fragments were purified using Qiaquick PCR columns (Qiagen), analyzed on an ABI 3130xL genetic analyzer (Applied Biosystems) with peak positions identified by using a set of X-rhodamine (ROX)-labeled MapMarker1000 molecular weight standards (BioVentures). […]", "values": [
      {"smiles": "O=S(=O)(O)C(F)(F)C(F)(F)C(F)(F)C(F)(F)C(F)(F)C(F)(F)F", "outcome": "inactive"},
      {"smiles": "O=P(Oc1ccccc1)(Oc1ccccc1)Oc1ccccc1", "outcome": "inactive"},
      {"smiles": "CCCCOCN(C(=O)CCl)c1c(CC)cccc1CC", "outcome": "inactive"},
      {"smiles": "O=C(O)C(F)(F)C(F)(F)C(F)(F)C(F)(F)C(F)(F)C(F)(F)C(F)(F)F", "AC50": "75 µM (active)"}
    ]}
  ]
}
